# From PubChem BioAssay AID504832 (National Center for Advancing Translational Sciences (NCATS), 2011)
# Hit rate of the full screen: of about 310,000 compounds, about 18,000 (5.8%) were called active. About 22% were inconclusive and are not listed. The sample holds actives, similar compounds and a random draw of the others, so the mix is not that of the screen. Unmarked numbers belong to inactive results. The call rests on the fitted dose curve; in most records, active means well fitted inhibition curve with a large enough effect; inconclusive means small, poorly fitted or top-dose-only effect, or another doubt; inactive means no such curve, though single readings can be large or run the other way.
# Test: Primary qHTS for delayed death inhibitors of the malarial parasite plastid, 48 hour incubation
# Conditions: P. falciparum luciferase growth in erythrocytes; series mostly up to 28.7 µM; activity change, negative = inhibition: at the top concentration
# Summary of the method: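 Growth was read as firefly luciferase luminescence after a 48 h, 37 C, 5% CO2 exposure of compounds to reporter-bearing P. falciparum cultures (0.1% parasitemia, 2% hematocrit final) in Albumax-supplemented RPMI 1640.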
# On the % scale 0 is the no-effect control and ±100 the full control effect; potency means the concentration at half of the fitted maximal effect.
SMILES,"activity change, negative = inhibition",Potency
NC(=O)C(Cc1ccccc1)NC(=O)C12CC3CC(CC(C3)C1)C2 (configuration not stated),-3.22%,–
Cc1nc2ccccn2c(=O)c1NC(=O)c1cccs1,-6.71%,–
COc1ccccc1C(=O)NCCC(=O)N(C)Cc1cccnc1,-25.2%,–
COc1cccc(C(C(=O)NC2CCCC2)N(C(=O)c2ccco2)c2cccc(C(C)=O)c2)c1OC (configuration not stated),–,1850 nM (active)
Cc1cc(C)c2nc3nc(C)cc(C)c3c(N)c2c1,–,2330 nM (active)
CSc1ncc(C(=O)Nc2ccc(C)cc2C)c(C)n1,-3.49%,–
COC(=O)C1CCCCN1C(=O)c1ccc(OC2CCN(C(C)=O)CC2)c(OC)c1 (configuration not stated),2.55%,–
COC(=O)c1cc(NS(=O)(=O)c2ccc3c(c2)c(=O)n(C)c(=O)n3C)cc(C(=O)OC)c1,20.2%,–
O=S(=O)(NCc1ccc(Cl)cc1Cl)c1cccs1,42.9%,–
CC(C)CN(C(=O)Cn1c(=O)cnc2ccccc21)C1CCS(=O)(=O)C1 (configuration not stated),13.7%,–
CCOC(=O)Cc1csc(NC(=O)C(C)(C)C)n1,34.9%,–
O=C(NCc1ccccc1)C(c1ccccc1)N(C(=O)c1csnn1)c1ccc(F)cc1 (configuration not stated),-14.5%,–
CC1C(=O)Nc2ccccc2N1C(=O)c1c(F)cccc1F (configuration not stated),-12%,–
COc1cc(C(=O)NNC(=O)CN2C(=O)NC3(CCCC3)C2=O)cc(OC)c1OC,-15%,–
C[C@@H](NC(=O)[C@@H]1Cc2ccccc2CN1)C(=O)NC1CCCC1,-0.639%,–
O=C(COC(=O)CNS(=O)(=O)c1ccc(F)c(F)c1F)NC1CCCC1,28.8%,–
O=C(Nc1ccccc1)N1CCN(C2c3ccccc3-c3ccccc32)CC1,–,2620 nM (active)
Brc1ccc(Nc2c3c(nc4ncnn24)CCC3)cc1,–,586 nM (active)
O=C(COc1ccc2ccc(=O)oc2c1)NCC(O)c1ccccc1 (configuration not stated),18.9%,–
Cc1ccc(C(=O)CSc2nnc(Cn3nnc4ccccc43)n2C)cc1,3.53%,–
COC(=O)c1ccc(NC(=O)CSc2nc(N)c(NC(=O)c3ccc(Br)o3)c(=O)[nH]2)cc1,3.29%,–
Clc1ccc(C[n+]2cc(-c3ccc(Cl)cc3)n3c2CCC3)cc1,–,828 nM (active)
CNS(=O)(=O)c1ccc(C(=O)NCC(=O)NCCc2ccc3c(c2)OCCO3)cc1,-14.7%,–
Cc1ccc(NC(=O)Nc2ccccc2)c(Br)c1,212%,–
CN1CCN(C(c2cc3cc4c(cc3[nH]c2=O)OCCO4)c2nnnn2C2CCCC2)CC1 (configuration not stated),6.19%,–
CN(CCOc1ccc(Br)cc1)CC(=O)Nc1cccc(S(=O)(=O)NC2=NCCC2)c1,-18.4%,–

SMILES,"activity change, negative = inhibition",Potency
O=C(NC1CCCCC1)C1CCC(CNS(=O)(=O)c2ccccc2)CC1 (configuration not stated),7.51%,–
CS(=O)(=O)N(CC(=O)N1CCCCCC1)c1cccc(Cl)c1Cl,-10.5%,–
CC(C)c1ccc(N(C(=O)c2ccco2)C(C(=O)NC2CCCC2)c2cccnc2)cc1 (configuration not stated),–,9280 nM (active)
CCC1=Nc2cc(C(=O)NCCN3CCCC3)ccc2Sc2ccc(C)cc21,–,10400 nM (active)
O=C(CC1C(=O)NCCN1C(=O)c1ccc([N+](=O)[O-])cc1)Nc1cccc(Cl)c1 (configuration not stated),2.97%,–
CCn1nccc1C(=O)Nc1ccc(Cl)c(Cl)c1,28.2%,–
Cc1ccc(CS(=O)Cc2ccc(C(=O)N3CCOCC3)o2)cc1 (configuration not stated),3.7%,–
CN(CCc1cnn(C)c1)Cc1cn(C)nc1-c1ccccc1F,8.68%,–
O=C(NCCC1CCCCN1S(=O)(=O)c1cccs1)C(=O)Nc1ccc(F)cc1F (configuration not stated),5.8%,–
Cc1[nH]c2ccccc2c1CCN(Cc1cccs1)C(=S)NC(C)(C)C,-11.3%,–
COc1ccc(C(=O)Nc2ccc(NC(=O)C(C)C)nc2)cc1,7.77%,–
CCC(Oc1ccccc1C)C(=O)Nc1ccc(S(=O)(=O)Nc2cc(C)on2)cc1 (configuration not stated),2.5%,–
O=C(C1CC1)N1N=C(c2ccc(Br)cc2)CC1(O)C(F)(F)F (configuration not stated),-12.6% [at 0.00184 µM],–
NS(=O)(=O)c1ccc(NC(=S)N2CCCC2)cc1,18.3%,–
COc1ccc(CNc2cc(C)cc(C)c2)cc1OC,72.2%,–
COc1ccc(S(=O)(=O)N2CCC(C(=O)N3CCOCC3)CC2)cc1OC,4.87%,–
CN1/C(=c2/s/c(=C3/C(=O)N(c4ccccc4)NC3=Nc3ccccc3)n(C)c2=O)C(C)(C)c2ccccc21,–,13100 nM (active)
COc1ccccc1-n1c(SCC(=O)Nc2cccc(C(=O)O)c2)nnc1-c1ccccc1O,-3.16%,–
Cc1ccc(-c2csc(NC(=O)c3cnccn3)n2)cc1C,20.3%,–
COc1ccc(Cl)cc1C(=O)NNC(=S)NC1CCCC1,-17.5%,–
O=C(NC1CCCC1)C(c1ccc(N2CCOCC2)cc1)N(C(=O)c1ccco1)c1ccccc1F (configuration not stated),–,10400 nM (active)
Clc1ccc(C[n+]2cc(-c3ccccc3)n3c2CCC3)cc1,–,1040 nM (active)
CSCCC(NC(=O)COc1ccccc1)C(=O)OCCOc1ccc(F)cc1 (configuration not stated),-6.23%,–
COc1cccc(-c2nc(CS(=O)CC(=O)NCc3ccc(F)cc3)c(C)o2)c1 (configuration not stated),27.8%,–
CCCS(=O)(=O)N1CCN=C1SCc1cccc(F)c1,-6.09%,–
O=C(Nc1ccncc1)c1cc(-c2ccccn2)nc2ccc(Br)cc12,11.8%,–
